# Compound activity: PubChem BioAssay, National Center for Advancing Translational Sciences (NCATS)
# Pf growth 48h = inhibits P. falciparum growth in the first generation, 48 h; Potency, µM (doses to about 28.7 µM), without a hit: at the highest dose activity change, negative = inhibition, hits mostly inhibitors; P. falciparum luciferase growth in erythrocytes, 48 h; hit rate 5.9% among 310,000; also: % is scaled to controls: 0 for no effect and ±100 for the full control effect
#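 Luciferase-expressing parasites in RBCs, 2% Hct / 0.1% parasitemia final; RPMI 1640 + 0.5% Albumax; 37 C, 5% CO2, one generation; luminescence read-out, lower signal = inhibition.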
# Sm TGR block = blocks Schistosoma mansoni thioredoxin glutathione reductase; hit rate 3% among 360,000; AID 485364; purified TGR, DTNB reduction, TNB absorbance 405 nm; Q962Y6; Potency, µM (top dose mostly 114 µM), for inactives: at the top dose activity change, negative = inhibition, hits mostly inhibitors; also: % is scaled to controls: 0 for no effect and ±100 for the full control effect; nearly all actives have a fitted effect of over 60% in size
#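 Kinetic colorimetric format: TGR-catalysed, NADPH-driven DTNB reduction monitored via TNB absorbance. Enzyme dispensed at 20 nM; compound exposure 15 min at room temperature before reaction start.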
# Pf growth 96h = inhibits malaria parasite growth, 96 h. P. falciparum luciferase reporter growth, 96 h. Potency, µM (titrated, usually from 28.7 µM), without a hit: at the highest dose activity change, negative = inhibition, usual class: inhibitors. hit rate 6.9% among 320,000. AID 504834; also: % is scaled to controls: 0 for no effect and ±100 for the full control effect
#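 P. falciparum expressing integrated firefly luciferase grown in erythrocytes (2% hematocrit, 0.05% parasitemia final) with compounds for 96 hours at 37 C, 5% CO2. Growth inhibition read as loss of luminescence after adding luciferase detection reagent.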
# SARS PLpro yeast = inhibitors of SARS-CoV papain-like protease in yeast | S. cerevisiae expressing SARS-CoV PLpro, growth rescue | Potency, µM (top dose mostly 32.9 µM), inactives show at the highest dose activity, positive = growth rescue, usual class: activators | hit rate 0.19% among 330,000 | AID 485353; calls by dose curve; also: 0% is about no effect; nearly all actives have a fitted effect of over 55% in size
# Active calls of the source: *; i = inactive; ? = inconclusive; nt = no result given; ! = not confirmed by another sample. An excerpt weighted towards active compounds, which were near 12% of everything screened. Unless noted, calls follow the shape of the dose curve; as a rule, active = well fitted curve in the direction sought with a large enough effect; inconclusive = small, poorly fitted or top-dose-only effect, or another doubt; inactive = no such curve, though single readings can be large; an effect the other way counts as inactive or inconclusive. Potency is read from the fitted curve at half-maximal effect.
SMILES,Pf growth 48h,Sm TGR block,Pf growth 96h,SARS PLpro yeast
COc1cccc(-c2nc(-c3ccc4c(c3)-c3ccccc3S4(=O)=O)c(-c3ccccc3)[nH]2)c1OC,9.3µM*,?,?,-13%
COc1ccc(Br)cc1/C=c1\sc2nc(-c3ccco3)nn2c1=O,26%,13µM*,?,-9%
Cc1ccc(NC(=O)CN(C)C(=O)c2cccc(-n3cccc3)c2)cc1,31%,-13%,7%,2%
Cc1ccc(-n2nnnc2Sc2ccc(S(=O)(=O)NCCN(C)C)cc2[N+](=O)[O-])cc1,?,25µM*,?,?
Nc1ncnc2c1ncn2[C@@H]1O[C@H](CNC(=O)[C@@H](N)Cc2ccc(C(F)(F)F)cc2)[C@@H](O)[C@H]1O,nt,nt,nt,-19%
CN(C)S(=O)(=O)c1ccc(/C(O)=C2/C(=O)C(=O)N(Cc3cccnc3)C2c2cccs2)cc1 (stereo not drawn),11%,25µM*,2%,0%
C=CCN(c1ccccc1OC)S(=O)(=O)c1cccc(C(=O)OCC(=O)c2c[nH]c3ccccc23)c1,?,-2%,4.7µM*,12%
O=C(COc1ccc(Cl)cc1Cl)NCCCn1ccnc1,6.6µM*,6%,nt,2%
O=C(Nc1cc(-c2ccc(Cl)cc2)no1)c1ccc(F)cc1,nt,6%,nt,nt
Cc1cc(=O)oc(C)c1C(=O)Nc1ccc2nsnc2c1,2%,-2%,nt,-2%
Cc1c(Cl)cccc1NC(=O)N1CCC(CN2CCCC2)CC1,nt,-26%,nt,nt
Cc1c(C(=O)N2CCC(C)CC2)c(S(=O)(=O)Nc2ccc(OC(F)(F)F)cc2)c(C)n1C,nt,-2%,nt,nt
CC1CN(C(=O)CCC(=O)NCCCN2C(C)CCCC2C)c2ccccc2O1 (stereo not drawn),-18%,?,42%,-3%
c1cnc(-c2noc(CN3CCN(C4C5CC6CC(C5)CC4C6)CC3)n2)cn1 (stereo not drawn),7%,0%,-3%,0%
COc1cc(/C=N\NC(=O)CNC(=O)C(c2ccccc2)c2ccccc2)ccc1O,?,-5%,?,0%
CNc1ccc(Br)cc(C(=O)/C=C/c2ccc(OC)cc2)c1=O,4%,11µM*,19%,20%
Cc1ccccc1C(=O)NCC(=O)NCC1(N2CCOCC2)CCCCC1,-9%,-10%,22%,4%
CCC(=O)NC(c1cccs1)c1cc(Br)c2cccnc2c1O (stereo not drawn),0.93µM*,-33%,2.9µM*,0%
N#C/C(=C\c1ccc(N2CCOCC2)o1)C(=O)NC1CCCCC1,?,35µM*,?,0%
CC(C)(C)c1ccc(Oc2cccc(C3CC(=O)C(C4NCCc5ccccc54)C(=O)C3n3cncn3)c2)cc1 (stereo not drawn),1.2µM*,0%,14%,5%
Oc1cccc2nc3ccccc3nc12,?,?,12µM*,-6%
CC1(C)N=C(SCc2ccc(F)cc2)c2ccccc2N1,nt,4%,nt,nt
COCCCNC(=O)Cn1cc(/C=C(\C#N)C(=O)NC2CCCC2)c2ccccc21,14%,-22%,9%,1%
O=C(CCCn1c(=O)c2ccccc2n(CC(=O)NCc2ccco2)c1=O)NCc1ccco1,-5%,25µM*,38%,0%
CSCC(=O)NC1CCCc2c1cnn2-c1ccc(C)c(C)c1 (stereo not drawn),-2%,-24%,?,-2%
SMILES,Pf growth 48h,Sm TGR block,Pf growth 96h,SARS PLpro yeast
CC1Cc2cc(S(=O)(=O)N3CCC(C(=O)N(C)Cc4ccccc4)CC3)ccc2N1C(=O)C1CC1 (stereo not drawn),13µM*,4%,10µM*,-6%
COc1cccc(CN2CCN(Cc3nc(-c4cccs4)oc3C)CC2CCO)c1 (stereo not drawn),9.3µM*,?,?,-1%
C[C@]12CCC(=O)C=C1CC[C@@H]1[C@@H]2[C@@H](O)C[C@@]2(C)[C@H]1CC[C@]2(O)C(=O)COC(=O)CCC(=O)O,13µM*!,-3%,12µM*!,-5%
CCn1c2ccccc2c2cc(NC(=O)c3ccc(Br)o3)ccc21,nt,11µM*,nt,-20%
CCc1ccccc1OCC(=O)Nc1cc(S(=O)(=O)N(CC)CC)ccc1N1CCOCC1,1.3µM*,2%,1.2µM*,-15%
Fc1cccc(Nc2nc(N3CCOCC3)nc(N3CCOCC3)n2)c1,?,-9%,-16%,-1%
CC(/C=N\NC(=O)CN1CCN(Cc2ccccc2)CC1)=C\c1ccco1,-6%,-21%,i,5%
CC(=O)c1cccc(NC(=O)c2cccn2-c2nnc(N3CCCCC3)s2)c1,nt,3%,nt,nt
CC(C)c1ccc(NS(=O)(=O)c2ccc3nc(-c4ccccc4)[nH]c3c2)cc1,nt,3%,nt,nt
Cc1ccc(C)c(N2CCN(C(=O)C(C)n3nc(C)c4sc5ccccc5c4c3=O)CC2)c1 (stereo not drawn),nt,-7%,nt,nt
CCN1CCN(c2ccc(S(=O)(=O)N3CCCCC3)cc2NC(=O)c2ccc([N+](=O)[O-])o2)CC1,13µM*,-29%,8.3µM*,1%
COc1ccc(-c2csc(Nc3ccccc3)[n+]2Cc2ccccc2)cc1,-28%,6%,13µM*,-8%
Cc1ccc(C)c(N(CC(=O)Nc2ccccc2C(=O)NCc2ccco2)S(=O)(=O)c2ccccc2)c1,12µM*,0%,155%,4%
CCOC(=O)CNC(=O)/C=C/c1ccc2c(c1)OCO2,10%,8%,?,0%
O=C(COc1ccccc1F)Nc1ccc2c(c1)OCCO2,96%,-1%,31%,-1%
CC(Sc1nnnn1-c1ccccc1)C(=O)Nc1ccc(N2CCN(C)CC2)cc1 (stereo not drawn),-2%,-18%,22%,5%
COc1cc(C2CC(=O)c3cnc(N4CCN(Cc5ccccc5)CC4)nc3C2)cc(OC)c1OC (stereo not drawn),9.3µM*,5%,-13%,4%
C=CCN1C=C2C(=O)C(C)(OC(=O)CCC(=O)OC)C(=O)C=C2C=C1C1CC1 (stereo not drawn),7.4µM*,?,2.6µM*,-1%
CCN(CC)CCCNC(=O)c1cn(CC)c2cc(N3CCN(C(=O)c4ccco4)CC3)c(F)cc2c1=O,7.4µM*,?,?,-1%
CCOc1cc(-c2cc(-c3ccc(C)o3)nc(N)c2C#N)ccc1O,?,-24%,nt,-14%
CCc1ccc(C(=O)c2cn(CC(=O)NCCc3ccccc3)c3nc(C)ccc3c2=O)cc1,nt,-1%,nt,nt
Nc1nonc1-n1nnc(C(=O)N/N=C/c2ccc3c(c2)OCO3)c1-c1ccccc1,?,8%,?,1%
O=C(O)c1cccc(-n2cccc2/C=C/[N+](=O)[O-])c1,21%,4.5µM*,4%,3%
Cc1ccc(Nc2ccc3nonc3c2[N+](=O)[O-])cc1,-5%,8%,-103%,0%
CC(C)c1ccc(C2c3[nH]c4ccccc4c3C[C@H]3C(=O)N(c4ccccc4C(=O)N4CCC(C(=O)O)CC4)C(=O)N23)cc1 (stereo partly drawn),1.7µM*,-17%,1.5µM*,-1%
COCCn1nnnc1CN1C2CCCC1CC(NC(C)=O)C2 (stereo not drawn),29%,?,13µM*,4%
CCn1c2ccccc2c2cc(CN3CCN(Cc4ccc(Br)cc4)CC3)ccc21,nt,2%,nt,nt
CCOc1ccc(S(=O)(=O)N(CC)CC(=O)N2CCCC2)cc1,13%,-34%,12%,3%
Cc1nc(-c2ccc(F)cc2)c(CC(=O)N2CCN(S(=O)(=O)c3ccccc3Br)CC2)s1,?,9%,8.3µM*,-1%
COc1cc(/C=C(\C#N)c2ccccn2)ccc1OCc1ccccc1Cl,1.9µM*,-3%,2.3µM*,5%
